Data on 14 compounds can be found in PubChem BioAssay.

Assay [1] deals with TRPC4 beta (transient receptor potential cation channel C4), mouse. Description: activators of mouse TRPC4 channel, confirmation, cell-based, Fluo4 calcium, HEK293 TRPC4beta/mu-opioid, duplicates, 10 µM (AID 2426;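 active = fluorescence ratio normalized to control raised more than 50% in primary screen plus both repeat runs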). Particulars: Fluo4 calcium fluorescence, at 10 µM; active compounds read high.
For assay [2], the system named is transient receptor potential cation channel C4 beta (TRPC4), mouse. Description: activators of mouse TRPC4 channel, confirmation, cell-based, second round, Fluo4, HEK293 TRPC4beta/mu-opioid, 1 µM (AID 2461). Particulars: Fluo4 calcium fluorescence, at 1 µM; active compounds read high.
The subject of assay [3] is TRPC4 (transient receptor potential cation channel C4 beta), mouse. In words: positive allosteric modulators of mouse TRPC4, confirmation, cell-based, second round, Fluo-4, HEK293 TRPC4beta/mu-opioid, 1 µM (AID 2554;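 active = primary screen hit whose fluorescence ratio, in both repeats, exceeds the weak agonist control mean by 3 SD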). The note with it: DAMGO EC20, Fluo-4 calcium flux, at 1 µM; active compounds read high.
In assay [4] the test system is TRPC4 beta (transient receptor potential cation channel C4), mouse. Description: positive allosteric modulators of mouse TRPC4, confirmation, cell-based, Fluo-4, HEK293 TRPC4beta/mu-opioid (AID 2555;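 active = primary screen hit whose calcium fluorescence ratio, in both repeats, exceeds the weak agonist control mean by 3 SD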). The note with it: DAMGO EC20, Fluo-4 calcium flux, at 10 µM; active compounds read high. A general note: A change in cytosolic calcium serves as a functional read-out for many receptors and channels.

In assay [5] the target is Short transient receptor potential channel 4 (Mus musculus) (UniProt Q9QUQ5). In words: inhibitors of mouse TRPC4 channel, confirmation, cell-based, Fluo4, HEK293 TRPC4beta/mu-opioid (AID 2636;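 active = calcium signal cut by more than 3 SD below the full-agonist control yet still positive, in both repeats and the earlier primary screen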). Particulars: DAMGO, Fluo4 calcium flux, at 10 µM; active compounds read high.
For assay [6] the target is unchanged. Description: inhibitors of mouse TRPC4 channel, confirmation, cell-based, second round, Fluo4, HEK293 TRPC4beta/mu-opioid, 1 µM (AID 2637;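 active = calcium signal ratio cut to more than 3 SD under the fully stimulated control mean yet still positive, in both repeats and the primary screen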;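 as to inhibition: percent of integrated ratio relative to wells lacking test compound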). The note with it: Fluo4 calcium flux, DAMGO, at 1 µM; active compounds read high.
For assay [7] the target is unchanged. In words: mouse TRPC4 channel activators, dose response, cell-based, HEK293 TRPC4/mu-opioid, Fluo-4 calcium (AID 434937;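 active = primary screen activator hit with a dose response curve and TRPC4 channel activation at any tested dose; inactive = no activation, no dose response, or not a primary hit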).
Assay [8] shares this target. In words: TRPC4 positive allosteric modulators, dose response, cell-based, HEK293 TRPC4/mu-opioid, Fluo-4 calcium, EC20 DAMGO (AID 434941;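 active = earlier screen potentiator hit that boosts the TRPC4 ion channel at some dose, with a dose response; inactive = no potentiation, no dose response, or not a prior hit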;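 also: calcium entry triggered by an EC20 dose of DAMGO at the co-expressed mu-opioid receptor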).
Assay [9] concerns the target Short transient receptor potential channel 6 (Mus musculus) (UniProt Q61143). In words: inhibition of mouse TRPC6 channel, confirmation, selectivity assay for TRPC4 inhibitor project, cell-based, HEK293, membrane potential dye, duplicate (AID 434948;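 active = active in primary screen and both duplicates, each dropping signal beyond three positive-control SD with fluorescence still positive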). Particulars: HEK293 TRPC6, membrane potential dye fluorescence, at 10 µM, stimulated with maximal-effect acetylcholine; active compounds read high.

The target is the same in assay [10]. In words: activation of mouse TRPC6 channel, confirmation, selectivity assay for TRPC4 activator project, cell-based, HEK293, membrane potential dye, duplicate (AID 434950;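 active = membrane potential signal rise above negative control mean plus 3 SD in both duplicates, also active in the earlier TRPC4 screen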). The note with it: HEK293 TRPC6, membrane potential fluorescence, at 10 µM; active compounds read high.
Assay [11] has the same target. In words: TRPC6 potentiation by TRPC4 potentiator hits, confirmation, selectivity assay for TRPC4 potentiator project, HEK293 cells, membrane potential dye, duplicate (AID 434952;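 active = compound raising the membrane signal above positive-control mean plus 3 SD in both repeats, and a primary screen hit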). Particulars: HEK293 TRPC6, membrane potential dye fluorescence, at 10 µM, maximal acetylcholine added after compound; active compounds read high.
Assay [12] deals with Short transient receptor potential channel 4 (Mus musculus) (UniProt Q9QUQ5). Description: calcium flux activators in TRPC4/5HT1a cells, counter-screen for TRPC4 activator project, cell-based, second counter screen, HEK293 TRPC4/5HT1a, Fluo-4 (AID 434977;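 active = calcium signal rise above buffer-control mean plus 5 SD in both duplicates, and also a hit in the primary screen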). The note with it: Fluo-4 calcium flux, at 10 µM; active compounds read high.
A short description of assay [13]: calcium flux inhibitors in TRPC4/5HT1a cells, confirmation, counter-screen for TRPC4 inhibitor project, cell-based, second counter screen, HEK293 TRPC4/5HT1a, Fluo-4 (AID 434978;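 active = primary screen active whose calcium signal fell more than 3 SD beyond the full-serotonin control mean in both duplicate plates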;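 as to outcome: serotonin given first at submaximal then at maximal dose after compound preincubation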). The note with it: Fluo-4 calcium flux, at 10 µM, serotonin added to trigger calcium flux; active compounds read high.
Assay [14] relates to TRPC4 (mouse), co-expressed with 5HT1a in HEK293. In words: calcium flux potentiators in TRPC4/5HT1a cells, confirmation, counter-screen for TRPC4 potentiator project, cell-based, second counter screen, HEK293 TRPC4/5HT1a, Fluo-4 (AID 434979;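 active = signal rise over 3 SD above mean of control wells given weak agonist, in both repeats and first screen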). Particulars: Fluo-4 calcium flux, at 10 µM, serotonin added at its EC20 dose; active compounds read high.
Assay [15] in a line: calcium flux activation in mu-opioid HEK293 cells, confirmation, counter-screen for TRPC4 activator project, cell-based, HEK293 mu-opioid receptor line (AID 449723;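 active = hit in primary screen, with calcium signal over 5 SD above buffer well mean in both duplicates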;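 also: counter screen cells carry the mu-opioid receptor alone and lack TRPC4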). Particulars: Fluo-4 calcium fluorescence, at 10 µM; active compounds read high.
The nature of assay [16]: calcium flux enhancement in mu-opioid HEK293 cells, confirmation, counter-screen for TRPC4 allosteric potentiator project, cell-based, HEK293 mu-opioid receptor line (AID 449724;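 active = calcium signal rise more than 3 SD above the low-dose agonist control mean, in both duplicate plates and the primary screen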;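 also: HEK293 cells carrying mu-opioid receptor only with no TRPC4 channel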). The note with it: Fluo-4 calcium flux, at 10 µM, compound added before EC20 DAMGO stimulus; active compounds read high.

For some assays here: Results with a measured potency or affinity are listed apart. Calls of active or inactive are those of the source.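 The calls were made as follows, unless noted: active = primary screen active and over 50% activation in each of two duplicate runs; inactive = the rest.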

A word on the inhibition: it is the change of the read-out against control, counted positive when it falls.

Sequence of Short transient receptor potential channel 6 (Mus musculus) (Q61143 whole entry, looked up): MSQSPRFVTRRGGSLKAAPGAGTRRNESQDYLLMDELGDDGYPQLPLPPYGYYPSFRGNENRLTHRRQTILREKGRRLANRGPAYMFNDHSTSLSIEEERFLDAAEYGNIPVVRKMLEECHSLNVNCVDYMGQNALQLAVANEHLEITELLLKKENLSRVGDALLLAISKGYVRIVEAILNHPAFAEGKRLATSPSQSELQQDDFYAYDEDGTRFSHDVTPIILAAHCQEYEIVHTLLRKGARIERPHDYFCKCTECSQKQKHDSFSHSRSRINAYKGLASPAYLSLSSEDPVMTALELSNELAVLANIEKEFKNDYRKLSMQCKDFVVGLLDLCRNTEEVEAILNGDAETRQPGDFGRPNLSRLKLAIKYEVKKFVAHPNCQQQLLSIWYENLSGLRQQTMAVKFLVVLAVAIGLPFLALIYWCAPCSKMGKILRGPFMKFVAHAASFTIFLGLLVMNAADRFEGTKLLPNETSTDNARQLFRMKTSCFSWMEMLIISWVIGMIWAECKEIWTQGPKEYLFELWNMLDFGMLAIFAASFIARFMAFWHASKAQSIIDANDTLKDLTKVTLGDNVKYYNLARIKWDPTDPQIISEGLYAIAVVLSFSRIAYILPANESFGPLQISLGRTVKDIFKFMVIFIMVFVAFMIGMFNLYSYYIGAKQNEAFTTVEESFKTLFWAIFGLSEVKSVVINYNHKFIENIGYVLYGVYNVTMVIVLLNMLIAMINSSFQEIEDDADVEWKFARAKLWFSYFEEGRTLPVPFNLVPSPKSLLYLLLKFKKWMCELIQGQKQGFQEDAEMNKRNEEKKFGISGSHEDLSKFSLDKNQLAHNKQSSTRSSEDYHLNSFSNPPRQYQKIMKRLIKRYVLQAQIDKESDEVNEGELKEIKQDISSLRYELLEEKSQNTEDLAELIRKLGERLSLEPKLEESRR
Sequence of Short transient receptor potential channel 4 (Mus musculus) (Q9QUQ5 whole entry, looked up): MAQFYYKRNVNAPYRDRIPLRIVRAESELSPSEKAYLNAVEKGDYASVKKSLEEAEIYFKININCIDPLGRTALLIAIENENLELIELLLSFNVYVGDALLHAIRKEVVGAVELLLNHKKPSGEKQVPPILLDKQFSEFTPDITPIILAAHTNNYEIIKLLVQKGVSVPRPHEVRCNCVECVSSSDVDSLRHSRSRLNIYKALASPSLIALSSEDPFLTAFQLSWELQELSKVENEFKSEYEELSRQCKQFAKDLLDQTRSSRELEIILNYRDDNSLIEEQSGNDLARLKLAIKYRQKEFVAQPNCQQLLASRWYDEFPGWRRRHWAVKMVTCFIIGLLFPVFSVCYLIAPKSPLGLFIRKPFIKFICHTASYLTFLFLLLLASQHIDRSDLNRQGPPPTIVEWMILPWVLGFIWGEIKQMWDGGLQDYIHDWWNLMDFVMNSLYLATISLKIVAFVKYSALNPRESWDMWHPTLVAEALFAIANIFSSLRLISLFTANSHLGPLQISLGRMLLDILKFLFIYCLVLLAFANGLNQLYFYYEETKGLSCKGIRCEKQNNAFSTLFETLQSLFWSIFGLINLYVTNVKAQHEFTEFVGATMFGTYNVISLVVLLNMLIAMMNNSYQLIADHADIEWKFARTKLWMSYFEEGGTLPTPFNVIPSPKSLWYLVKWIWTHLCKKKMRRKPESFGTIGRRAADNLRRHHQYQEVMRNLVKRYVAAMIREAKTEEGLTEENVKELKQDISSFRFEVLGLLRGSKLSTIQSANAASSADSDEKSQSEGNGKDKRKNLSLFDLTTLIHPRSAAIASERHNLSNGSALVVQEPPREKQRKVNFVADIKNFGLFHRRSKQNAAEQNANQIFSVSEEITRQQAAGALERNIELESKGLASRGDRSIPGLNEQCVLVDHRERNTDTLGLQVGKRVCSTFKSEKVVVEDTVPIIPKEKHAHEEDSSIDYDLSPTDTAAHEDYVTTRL

As to `Cc1cccc(-c2nnc(SCc3nc4ccccc4[nH]3)n2Cc2ccco2)c1`, the result in [1], in assay [2], in assay [3], in [4], in assay [6] and in assay [7] was inactive. In addition, the outcome in assay [8], in [9], in [10], in assay [11], in [12] and in assay [14] was inactive. The result in assay [15] and in assay [16] was inactive. In addition, the results for the inhibition in assay [5] and in assay [13] were 90% (active) and 26.7% (active), respectively.
In the case of `CC1(C)CC(NC(=O)c2cc(COc3cccc(C(F)(F)F)c3)on2)CCO1` (centres undefined), the result in [1], in assay [2], in assay [3], in [4], in assay [6] and in [7] was inactive. Further, the result in [8], in assay [9], in assay [10], in assay [11], in assay [12] and in assay [14] was inactive. Besides, the outcome in [15] and in assay [16] was inactive. For the same compound, the inhibition in [5] was 90% (active); in assay [13], 25.2% (active).
Consider `O=C(c1cccc(C(=O)N2CCN(c3ccc(F)cc3)CC2)c1)N1CCN(c2ccc(F)cc2)CC1`, for which the result in [1], in assay [2], in assay [3], in assay [4], in assay [7] and in [8] was inactive. Besides, the call in assay [9], in assay [10], in [11], in [12], in assay [14] and in assay [15] was inactive. For the same compound, the result in [16] was inactive. Besides, the inhibition in assay [5] is 88% (active); in assay [6], 53% (active); in assay [13] it was 42% (active).
For the compound `Cc1ccc(C)c2c(N)c3c(nc12)CCCCC3` (tested in a mixture with another compound), the outcome in assay [1], in assay [2], in assay [3], in [4], in assay [7] and in [8] was inactive. The compound was called inactive in assay [10], in [11], in [12], in [14], in [15] and in [16]. For the same compound, the inhibition in [5] was 97% (active); in [6] it was 69% (active); in assay [9], 33.5% (active); in assay [13], 8.52% (active).
`COC(=O)C1=C(C)N(Cc2ccccc2)C(=S)N[C@H]1c1ccccc1`: the outcome in assay [1], in assay [2], in [3], in assay [4], in assay [6] and in [7] was inactive. The outcome in assay [8], in assay [9], in assay [10], in assay [11], in assay [12] and in assay [14] was inactive. Besides, the result in [15] and in assay [16] was inactive. Also, the inhibition in [5] was 73% (active); in assay [13], 25.6% (active).
Turning to `Cc1ccc(O)c(Sc2cc(C)ccc2O)c1`, the outcome in [1], in [2], in [3], in [4], in assay [6] and in assay [7] was inactive. Moreover, the result in [8], in [10], in assay [11], in assay [12], in assay [14] and in assay [15] was inactive. Also, the result in assay [16] was inactive. In addition, the inhibition in assay [5] is 97% (active); in assay [9], 44.5% (active); in assay [13] it was 13.7% (active).
As to `CCOC(=O)C1(Cc2ccccc2C)CCCN(Cc2ccc(NC(C)=O)cc2)C1` (centres undefined), the result in [1], in assay [2], in assay [3], in assay [4], in assay [6] and in assay [7] was inactive. Also, the result in assay [8], in assay [9], in assay [10], in assay [11], in [12] and in assay [13] was inactive. For the same compound, the outcome in assay [14], in assay [15] and in assay [16] was inactive. Further, in [5], the inhibition is 83% (active).
`COc1cccc(CNC(=O)CCC2CCCN(Cc3cc(Cl)ccc3O)C2)c1` (centres undefined): the result in [1], in assay [2], in assay [3], in assay [4], in assay [6] and in assay [7] was inactive. In addition, the outcome in assay [8], in assay [9], in assay [10], in assay [11], in assay [12] and in assay [14] was inactive. Besides, the outcome in assay [15] and in assay [16] was inactive. Moreover, the inhibition is 93% (active) in [5] and 29% (active) in assay [13].
Turning to `N#CCCn1cc(CNCc2ccccc2)c(-c2cccc([N+](=O)[O-])c2)n1`, the result in [1], in [2], in assay [3], in [4], in [7] and in assay [8] was inactive. The compound was classed as inactive in assay [9], in assay [10], in assay [11], in assay [12], in assay [14] and in assay [15]. The outcome in assay [16] was inactive. In addition, the inhibition is 65% (active) in assay [5], 36% (active) in assay [6] and 30.7% (active) in assay [13].
For the compound `Cc1n[nH]c(C)c1CCCCOc1ccccc1`, the result in assay [1], in assay [2], in assay [3], in assay [4], in [7] and in [8] was inactive. The compound was called inactive in assay [9], in assay [10], in assay [11], in assay [12], in assay [14] and in [15]. The outcome in assay [16] was inactive. Also, the inhibition in [5] was 95% (active); in [6], 40% (active); in assay [13], 31.5% (active).
For the compound `Cn1c(-c2ccccc2)cnc1NCc1ccccc1`, the result in assay [1], in assay [2], in [3], in [4], in assay [7] and in assay [8] was inactive. The compound was classed as inactive in assay [9], in assay [10], in assay [11], in assay [12], in assay [14] and in [15]. Also, in assay [16], the result was inactive. The inhibition in assay [5] is 86% (active); in [6] it was 44% (active); in [13], 38.6% (active).
Turning to `O=C(c1ccc2c(c1)OCO2)C1CCCN(Cc2ccccc2OC(F)F)C1` (centres undefined), the result in assay [1], in [2], in assay [3], in assay [4], in [6] and in assay [7] was inactive. Besides, the result in assay [8], in assay [9], in assay [10], in assay [11], in assay [12] and in assay [14] was inactive. The outcome in assay [15] and in assay [16] was inactive. For the same compound, the inhibition in assay [5] is 89% (active); in assay [13], 41.6% (active).
Turning to `CCC(C)[C@H](Nc1nc(-c2ccccc2)nc2c1oc1ccccc12)C(=O)O` (some centres undefined), the result in [1], in [2], in assay [3], in assay [4], in [6] and in assay [7] was inactive. The outcome in assay [8], in [9], in assay [10], in [11], in assay [12] and in assay [13] was inactive. Also, the outcome in assay [14], in [15] and in [16] was inactive. Moreover, in assay [5], the inhibition is 89% (active).
`Cc1cc(NCc2ccccc2)nc(N2CCOCC2)n1`: the outcome in assay [1], in [2], in assay [3], in assay [4], in assay [7] and in assay [8] was inactive. The compound was classed as inactive in assay [9], in [10], in [11], in [12], in assay [14] and in [15]. In addition, in [16], the result was inactive. The inhibition is 95% (active) in assay [5], 40% (active) in [6] and 26.5% (active) in [13].
